DRD3 antagonist: D3 dopamine receptor (human) antagonism | max response, negative = inhibition, % | hit rate 2.5% among 360,000 | P35462 | D3R cells, DiscoveRx beta-arrestin luminescence, antagonist mode; stronger effect = lower value; in the data active means max response below about -50%; inconclusive means no clear call, values can overlap the other calls; further: on the % scale 0 is the no-effect control and ±100 the full control effect
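Cells expressing the human receptor were seeded at 1500 cells/well, incubated overnight at 37 degrees C in 5% CO2, then exposed to library compounds with dopamine controls for 90 minutes at 37 degrees C before luminescent detection.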
D1 agonist: agonists of human D1 dopamine receptor; P21728; HEK293 T-REx D1 cells, calcium flux, agonist mode; activation, % at 2 µM; hit rate 1% among 360,000; AID 504660; in the data active means activation above about 30%; further: 0% is about no effect
Target sequence (P21728 whole entry, looked up): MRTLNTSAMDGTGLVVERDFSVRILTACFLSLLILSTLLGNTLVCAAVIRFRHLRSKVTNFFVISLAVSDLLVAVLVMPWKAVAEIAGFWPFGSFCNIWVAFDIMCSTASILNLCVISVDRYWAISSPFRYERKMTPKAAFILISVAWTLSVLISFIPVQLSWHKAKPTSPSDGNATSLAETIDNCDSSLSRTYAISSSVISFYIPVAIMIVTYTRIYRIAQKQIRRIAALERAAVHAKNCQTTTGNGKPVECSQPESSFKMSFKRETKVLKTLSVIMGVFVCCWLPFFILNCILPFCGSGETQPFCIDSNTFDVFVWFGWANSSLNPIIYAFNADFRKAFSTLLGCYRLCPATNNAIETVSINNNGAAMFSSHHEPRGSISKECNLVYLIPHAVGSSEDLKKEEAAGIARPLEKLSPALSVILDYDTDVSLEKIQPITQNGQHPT
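Inducible HEK293 T-REx D1 cells, force-coupled to calcium signalling, were plated at 4000 cells/well with tetracycline and held overnight at 30 C. After no-wash calcium dye loading, compound-evoked calcium rise over 180 s flagged agonists.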
D1 potentiator: human D1 dopamine receptor positive modulation; potentiation, % at 10 µM; HEK293 TREx D1 cells, calcium flux, dopamine EC20 potentiation; hit rate 0.036% among 360,000; in the data active means potentiation above about 30%; further: 0% is about no effect
D1 antagonist: antagonists of human D1 dopamine receptor; P21728; HEK293 TREx D1 cells, calcium flux, dopamine EC80; stronger effect = lower value; activity change, negative = inhibition, % at 10 µM; hit rate 3.2% among 360,000; AID 504652; in the data active means activity change below about -30%; further: on the % scale 0 is the no-effect control and ±100 the full control effect
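Using tetracycline-induced force-coupled D1 Hek293 cells and a calcium dye, signals were followed for 180 s after compound, then for 180 s after EC80 dopamine, to detect inhibitors.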
D3 ag: D3 dopamine receptor (human) agonism. max activation, %. P35462. hit rate 0.58% among 410,000. AID 652048. D3R DiscoveRx beta-arrestin cells, luminescence, 90 min; in the data active means max activation above about 30%; further: 0% is about no effect
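Agonist-mode cell screen: cells plated at 1500/well and incubated overnight at 37 °C, then exposed to library compounds for 90 min at 37 °C. Detection reagent was added for 30–60 min at room temperature, and luminescence was read.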
Starred values were filed as active, the others as inactive. Shown are actives, neighbours in structure and some others; about 6% of the full set was active somewhere.

For Cc1ccc(CNC(=O)CN(c2ccc(C(C)C)cc2)S(=O)(=O)c2c(C)n[nH]c2C)cc1 the results were D1 agonist 1, D1 potentiator 5, D1 antagonist 19 and D3 ag 3.
CC1=NN(C(=O)c2ccc(C)cc2)C(O)(C(F)(F)OC(F)(F)F)C1 (configuration not stated) was read as DRD3 antagonist -6 and D3 ag 13.
For Cn1nc(C(C)(C)C)cc1C(=O)N1CCCC(C)(C(=O)NS(=O)(=O)C2CC2)C1 (configuration not stated) the results were DRD3 antagonist 13 and D3 ag 2.
Screening COCCNCCCOc1ccc(C)cc1Br returned DRD3 antagonist -51*, D1 agonist 14, D1 potentiator -3, D1 antagonist 4 and D3 ag -1.
`CNCCCNC(=O)c1ccc(/C=N/O)nc1` gave DRD3 antagonist 1, D1 agonist 2, D1 potentiator -1, D1 antagonist -4 and D3 ag -3.
`COc1cc(Nc2c3ccccc3nc3ccccc23)cc(OC)c1OC` gave DRD3 antagonist -15, D1 agonist 3, D1 potentiator -1, D1 antagonist 6 and D3 ag -13.
Cn1c(NC(=O)c2cc(-c3ccc4c(c3)OCO4)nc3ccccc23)cc(=O)n(C)c1=O was read as DRD3 antagonist inconclusive, D1 agonist 3, D1 potentiator 1, D1 antagonist -31* and D3 ag -5.
For O=C(Nc1ccc(Oc2ccccc2)cc1)c1ccc2nc([C@@H]3O[C@H](CO)[C@H](O)[C@H](O)[C@H]3O)[nH]c2c1 the results were DRD3 antagonist -18 and D3 ag 4.
CNC1=C(N(C(C)=O)c2ccc(Br)cc2)C(=O)c2ccccc2C1=O was read as DRD3 antagonist -23, D1 agonist 0, D1 potentiator 2, D1 antagonist -13 and D3 ag -2.
`Cc1cccc(Nc2nc(N)c([N+](=O)[O-])c(N3CCN(C)CC3)n2)c1` gave DRD3 antagonist -64*, D1 agonist 1, D1 potentiator -3, D1 antagonist 7 and D3 ag -32.
Oc1c(Br)cc(Br)cc1-c1nc2ccccc2s1 was read as D1 agonist 3, D1 potentiator -1, D1 antagonist -30* and D3 ag -10.
For COc1ccc(CCN2C(=S)N(C)C(=O)C2CC(=O)Nc2ccc(OC)cc2)cc1 (configuration not stated) the results were DRD3 antagonist -20, D1 agonist 7, D1 potentiator -4, D1 antagonist -11 and D3 ag -6.
`O=C(NC(=S)Nc1cccnc1)c1cc2ccccc2o1` gave DRD3 antagonist -10, D1 agonist 2, D1 potentiator -2, D1 antagonist -45* and D3 ag -5.
Screening COc1ccc(CN2CCN(Cc3ccccc3)C(CCO)C2)cc1OC (configuration not stated) returned DRD3 antagonist -72*, D1 agonist 3, D1 potentiator 0, D1 antagonist 3 and D3 ag -21.
COC(=O)c1ccc(NC(=O)c2c(NCc3ccc(C)o3)sc3c2CCCC3)cc1 was read as D1 agonist 2, D1 potentiator -3, D1 antagonist 4 and D3 ag -12.
COc1ccc(-c2noc(COc3ccc(Br)cc3C)n2)cc1OC was read as D1 agonist 33*, D1 potentiator -1, D1 antagonist 2 and D3 ag 2.
`CCOC(=O)C1CCN(C(=O)Cc2c(C(=O)O)n(CC)c3ccccc23)CC1` gave DRD3 antagonist -14, D1 agonist 1, D1 potentiator -5, D1 antagonist -87* and D3 ag -19.
`Cc1cc(C)c(NC(=O)Cc2ccc(-n3c(C)nc4cccnc43)cc2)c(C)c1` gave D1 agonist 0, D1 potentiator 3, D1 antagonist 4 and D3 ag 0.
Cc1ccc(N2C(=O)CSC23C(=O)N(CC(=O)NCc2ccccc2)c2ccccc23)cc1C (configuration not stated) was read as D1 agonist 3, D1 potentiator 0, D1 antagonist -9 and D3 ag -6.
For CCCC(=O)NC(c1ccc(C)cc1)c1ccc2cccnc2c1O (configuration not stated) the results were DRD3 antagonist -26, D1 agonist 17, D1 potentiator 5, D1 antagonist -6 and D3 ag 31*.
Screening Cn1c(=O)[nH]c(=O)c2c1[nH]c(=S)n2CCCc1ccccc1 returned DRD3 antagonist -54*, D1 agonist 1, D1 potentiator 0, D1 antagonist 5 and D3 ag 11.
Screening O=C(COC(=O)c1ccccc1O)NNC(=O)c1ccc(Br)cc1 returned DRD3 antagonist -58*, D1 agonist 4, D1 potentiator -2, D1 antagonist -20 and D3 ag -11.
`CC(=O)c1ccc(OCCCN2CCCCC2)cc1` gave DRD3 antagonist -72*, D1 agonist 6, D1 potentiator -3, D1 antagonist -10 and D3 ag -5.
Screening C#CCOCCOCCOCCNc1nc(N2CCN(C(=O)CCCCCCCCCCNC(=O)[C@H](CCCCN)n3cc(C)nn3)CC2)nc(N2CCN(C(=O)CCCCCCCCCCNC(=O)[C@@H]([C@H](C)CC)n3cc(CCCCCN)nn3)CC2)n1 returned D1 agonist 30, D1 potentiator 40* and D1 antagonist 184.
`OC(c1ccc(F)cc1)c1nc(-c2cccc(F)c2)cs1` (configuration not stated) gave DRD3 antagonist 15 and D3 ag 8.
Screening COc1ccc(NC(=O)N(C2CCCCC2)C(C)c2cccnc2)c(OC)c1 (configuration not stated) returned DRD3 antagonist 0, D1 agonist 3, D1 potentiator -3, D1 antagonist -7 and D3 ag -11.
CCCOC1(C(F)(F)F)NC(=O)N(c2cccc(Cl)c2)C1=O (configuration not stated) was read as D1 agonist 21, D1 potentiator -6, D1 antagonist -11 and D3 ag -19.
Screening CC(=O)c1cccc(NC(=O)NC2CCCCCCC2)c1 returned DRD3 antagonist 10, D1 agonist 5, D1 potentiator 2, D1 antagonist -11 and D3 ag -19.

Compound activity from PubChem BioAssay.
